Insulin prom up – MIN6 insulin promoter up-regulation; MIN6 insulin promoter-GFP reporter, high-content imaging; stronger effect = higher value; 190,000 compounds, 0.3% hits; z-score at 5 µM;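 active = z-score above 3 at 5 µM with at least 500 cells counted in the well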
WT yeast gro inh – growth inhibition of WT yeast, mitochondrial fusion screen | mitochondrial fusion phenotypic screen, WT strain | inhibition, % at 10 µM | 190,000 compounds, 2.1% hits | AID 1362; in the data active = inhibition above about 58%; tested in S. cerevisiae
Insulin prom inh – TRM-6 insulin promoter activity inhibition; 130,000 compounds, 0.9% hits; TRM-6 cells (human fetal islet line), insulin promoter-eGFP reporter, imaging; reporter expression induced with tamoxifen; inhibition, % at 2 µM;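 active = inhibition above the mean plus 3 SD, with well images judged a real hit on visual review, cut at about 60% in these data, passing the limit was not always enough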
ROMK mod – modulates human ROMK potassium channel activity; P48048; Tet-inducible ROMK, thallium flux fluorescence; actives lie on both sides; B-score at 10 µM; 130,000 compounds, 2% hits;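 active = signal ratio slope over the read window, or its plate-corrected B-score, at least 3 SD from the plate mean, either direction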;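 note: B-score of the F/F0 ratio slope over 7 to 12 s after thallium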
Target sequence (P48048 whole entry, looked up): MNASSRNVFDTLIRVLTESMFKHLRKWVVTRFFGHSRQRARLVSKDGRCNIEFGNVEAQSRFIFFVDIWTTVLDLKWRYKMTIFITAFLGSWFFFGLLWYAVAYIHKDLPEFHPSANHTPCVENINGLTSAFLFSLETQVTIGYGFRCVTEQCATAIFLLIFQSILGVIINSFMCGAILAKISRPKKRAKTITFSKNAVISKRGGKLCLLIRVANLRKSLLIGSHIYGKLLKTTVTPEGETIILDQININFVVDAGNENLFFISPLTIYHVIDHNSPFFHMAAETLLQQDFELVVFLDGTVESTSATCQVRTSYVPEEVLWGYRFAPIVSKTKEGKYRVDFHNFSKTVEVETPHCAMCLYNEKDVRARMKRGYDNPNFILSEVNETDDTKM
L major viab – inhibitors of Leishmania major promastigote growth; Leishmania major promastigotes, resazurin fluorescence viability; 200,000 compounds, 9% hits; inhibition, % at 10 µM; in the data active = inhibition above about 50%;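 note: promastigotes grown with compound for 44 hours at 28 °C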
Cl transport mod – KCC2 (human) Cl- transport modulation | Q9H2X9 | KCC2 cells, thallium flux FluoZin-2 fluorescence | B-score of Tl+ flux slope (higher = more flux/activation; lower = inhibition) at 10 µM | 190,000 compounds, 2.2% hits | AID 1456;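 active = thallium flux slope and its plate-corrected score both differing from the plate sample mean at a set confidence after two filtering rounds, in either direction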;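 note: slope of fluorescence scaled to starting intensity during 10 to 20 s after thallium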
* marks the source's active call; other numbers are inactive results; . = no result shown. Rows were chosen to be rich in hits. Some 12% of all compounds tested hit in one or more screens of this group.

SMILES | Insulin prom up | WT yeast gro inh | Insulin prom inh | ROMK mod | L major viab | Cl transport mod
Cc1ccc(C(c2nnnn2Cc2cccs2)N2CCN(C(=O)c3ccco3)CC2)cc1 (centres undefined) | -0.11 | 12.3 | 8.3 | . | 58.2* | -0.433
Cc1ccccc1C(=O)NC(NCc1ccco1)C(Cl)(Cl)Cl (centres undefined) | 0.46 | 2.9 | . | . | -1.4 | 0.076
CSCCC(NC(=O)C12CC3CC(CC(C3)C1)C2)C(=O)OCC(=O)c1ccc(Cl)cc1 (centres undefined) | -0.37 | -5.5 | . | -0.358 | 22.4 | -0.205
CCOC(=O)N1CCN(C(=O)CSc2nnc(Cc3cccn3C)n2CCc2ccccc2)CC1 | -0.26 | -0.8 | . | . | -8.0 | 0.45
COc1ccc(C(=O)N2CCN(C3CCC(c4ccccc4)CC3)CC2)cc1OC (centres undefined) | -0.97 | 1.9 | -35.1 | . | 88.5* | 0.229
CCN1CCN(c2ccc(S(=O)(=O)N(CC)CC)cc2[N+](=O)[O-])CC1 | -0.24 | 11.6 | 15.4 | -0.0246 | 94.8* | 1.83
CCOc1ccc(C(=O)NNC2CC(=O)N(CCc3ccccc3)C2=O)cc1OC (centres undefined) | 0.45 | -1.9 | 10.8 | 0.878 | 63.2* | 1.22
O=c1cc(-c2cccc([N+](=O)[O-])c2)[nH][nH]1 | 0.05 | 8.6 | -16.9 | -0.704 | 58.3* | 0.261
Cc1cccc(NC2=NC(=S)N(c3ccc(C(=O)O)cc3)C23CCCCC3)c1 | -0.44 | -13.9 | -28.9 | . | -7.3 | -0.00649
CN1CCN(C2=Cc3ccccc3Sc3cc(F)ccc32)CC1 | . | 94.5* | -52.4 | -0.596 | 99.9* | 0.348
CC(C)NC(=O)c1onc(CSc2ccc(C(C)C)cc2)c1C(=O)O | -1.29 | 11.6 | -16.2 | . | -10.5 | -2.39
Cc1sc(=NC(=O)c2ccco2)n(C)c1-c1ccc(Cl)cc1 | 0.32 | 4.7 | . | -0.32 | 10.4 | 0.318
COc1ccc(Cl)cc1C(=O)Nn1c(-c2cccs2)nc2ccccc2c1=O | 0.31 | -0.8 | -22.2 | 0.00349 | 61.2* | -1.03
CCc1nnc(NC(=O)CCC(=O)N2CCN(CCc3ccccc3)CC2)s1 | 0.42 | -6.9 | . | . | . | .
CCc1c(C)[nH]c2nc3ccccc3n2c1=O | -0.32 | -14.5 | 10.3 | 0.724 | 93.6* | 0.341
COc1ccc(-n2nc([N+](=O)[O-])c(=NCCc3ccc(Cl)cc3)n2O)cc1 | -0.44 | 16.8 | 0.0 | -0.504 | 26.4 | -1.2
O=C(NCc1ccccc1C(F)(F)F)C1CC(c2cc(C(F)(F)F)cc(C(F)(F)F)c2)=NO1 (centres undefined) | 0.41 | . | . | . | . | 0.0137
CC1(C)CC2(CCCN(C(=S)Nc3ccccc3)C2)CCO1 (centres undefined) | 1.37 | . | . | 0.944 | . | -0.171
CCOC(=O)c1cc(C)n(CCc2ccccc2)c1C | -0.65 | 10.4 | 2.6 | . | 11.3 | 0.0694
Cc1ccc(N(CC(=O)NCc2ccc(F)cc2)C(=O)c2csnn2)cc1C | 0.76 | -2.5 | -41.7 | 0.0344 | 1.8 | -0.908
O=C1/C(=C/c2ccc(F)cc2)Oc2cc(OC(=O)N3CCOCC3)ccc21 | -0.11 | . | . | . | . | 0.267
COc1ccc2c(Cl)c(C(=O)N/N=C/c3c(C)[nH]c4ccccc34)sc2c1 | 0.14 | 12.9 | . | . | 100.3* | 0.748
CCC(NS(=O)(=O)c1c(C)[nH]c(=O)[nH]c1=O)C12CC3CC(CC(C3)C1)C2 (centres undefined) | -0.02 | 63.8* | 0.0 | -0.563 | -2.8 | 0.0557
Cc1c(Cl)cccc1NC(=S)NCc1ccccc1 | . | . | 6.8 | . | 72.5* | -0.581
COc1ccc(F)cc1C(=O)C1CCCN(Cc2cn(C)c3ccccc23)C1 (centres undefined) | -0.51 | 42.5 | . | -1.64 | 89.6* | 0.384
SMILES | Insulin prom up | WT yeast gro inh | Insulin prom inh | ROMK mod | L major viab | Cl transport mod
Cc1ccc(NC(=S)NC2CCN(Cc3ccccc3)CC2)cc1 | -0.61 | 4.4 | -13.5 | -1.6 | 99.6* | -2.37
O=C(NC1CCCC1)C1CC(c2ccc(F)cc2)=NO1 (centres undefined) | . | -13.7 | . | 0.263 | -8.2 | 0.99
Cc1ccc2cc(C3C(C#N)=C(N)Oc4c3ccc3cccnc43)c(=O)[nH]c2c1 (centres undefined) | 1.03 | 0.1 | -14.3 | . | 90.5* | .
O=C(NNC(=O)C1CC2CCC1C2)c1ccccc1 (centres undefined) | 0.11 | 6.2 | 29.4 | 0.412 | -6.2 | -0.2
CCOC(=O)c1ccc(NC(=O)Cn2nnc(-c3ccccc3F)n2)cc1 | -1.1 | 20.2 | -11.1 | -0.349 | 60.9* | 0.435
O=C(C[n+]1cccc(NC(=O)c2ccccc2)c1)c1ccc(NC(=O)c2ccccc2)cc1 | -1.46 | 8.0 | . | -1.28 | 71.5* | -1.04
O=C(NCCn1cccn1)c1ccc(OC2CCN(C(=O)C3CC3)CC2)cc1 | . | -4.2 | 10.0 | 0.751 | -5.3 | .
CCOc1ccccc1CN(Cc1ccco1)S(=O)(=O)c1ccc(-n2cnnn2)c(OC)c1 | 0.04 | 40.5 | 8.6 | . | 68.7* | -1.36
CCOC(=O)C1(Cc2cccc(OC)c2)CCN(Cc2cccc(OC)c2O)CC1 | 0.25 | 3.2 | . | 0.528 | 72.2* | -1.34
CCn1c(=O)n(CC)c2cc(S(=O)(=O)Nc3c(C)cccc3C)ccc21 | -0.23 | 4.9 | . | . | 98.4* | -0.153
